In the supplement of paper PMC3334620:
Over roughly 33,000 sequences, “E-score (-0.5 to 0.5)” has its median near -0.041; the highest 2% begin near 0.37. For the sample, the highest values were picked, then their nearest neighbours and some sequences at random.

target: T1, Ecm22 (UniProt Q05958); test: PBM E-score (8-mer binding enrichment) (E-score (-0.5 to 0.5)); higher = stronger / more preferred TF binding; details: protein concentration: 200 nM; construct: GST-full length
T1 sequence: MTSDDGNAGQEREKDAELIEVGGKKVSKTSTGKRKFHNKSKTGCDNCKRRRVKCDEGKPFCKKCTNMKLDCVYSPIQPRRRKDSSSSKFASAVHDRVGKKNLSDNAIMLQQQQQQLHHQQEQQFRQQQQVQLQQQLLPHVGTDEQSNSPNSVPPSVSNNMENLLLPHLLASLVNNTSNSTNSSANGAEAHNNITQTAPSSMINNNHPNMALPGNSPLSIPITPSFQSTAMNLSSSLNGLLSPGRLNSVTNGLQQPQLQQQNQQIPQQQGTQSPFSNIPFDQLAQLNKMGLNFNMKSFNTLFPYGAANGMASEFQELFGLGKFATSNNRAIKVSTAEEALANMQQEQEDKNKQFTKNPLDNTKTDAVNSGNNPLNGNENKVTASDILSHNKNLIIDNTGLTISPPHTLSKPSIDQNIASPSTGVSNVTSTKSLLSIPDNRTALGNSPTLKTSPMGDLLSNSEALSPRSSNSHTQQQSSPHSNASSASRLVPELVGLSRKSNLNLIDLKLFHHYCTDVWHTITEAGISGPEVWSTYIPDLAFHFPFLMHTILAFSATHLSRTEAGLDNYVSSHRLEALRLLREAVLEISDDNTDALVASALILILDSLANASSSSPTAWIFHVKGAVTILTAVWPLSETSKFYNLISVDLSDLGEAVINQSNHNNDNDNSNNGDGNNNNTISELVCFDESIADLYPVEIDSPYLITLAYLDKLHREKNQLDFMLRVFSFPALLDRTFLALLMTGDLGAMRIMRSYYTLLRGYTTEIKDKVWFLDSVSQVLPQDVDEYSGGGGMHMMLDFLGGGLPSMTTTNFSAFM
In short: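 Universal all-10-mer Agilent arrays, fresh or stripped once, were converted to double-stranded form by primer extension. GST-tagged yeast transcription factors from PURExpress in vitro transcription/translation, full-length or DNA-binding domain only, were applied at about 100-200 nM and detected with fluorescent anti-GST. After masliner normalisation, the Universal PBM Analysis Suite scored each ungapped eight-base word together with its reverse complement by E-score.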

| Sequence | PBM E-score |
| --- | --- |
| GCGAGCAA | 0.198 |
| GATAGACC | 0.0888 |
| CACGAGTC | -0.0272 |
| AAACTGAC | 0.00573 |
| CGTACCAC | 0.446 |
| ATCAACCA | -0.154 |
| AGATACGA | 0.47 |
| AGAACGAA | 0.422 |
| CCGGTACC | -0.103 |
| TCATACCA | -0.0984 |
| ACCCGAAA | 0.14 |
| CCGAGCGA | 0.237 |
| GGTACGGA | 0.413 |
| GAACGAAA | 0.43 |
| CAAGCCGA | 0.0727 |
| CCCTGACC | -0.0114 |
| TGTGTCAA | -0.0896 |
| CAAACGAC | 0.442 |
| CCTCGTGA | 0.201 |
| TTACGGAA | 0.266 |
| CCTATAGC | -0.248 |
| TCACGACA | 0.00255 |
| CGAACGAA | 0.393 |
| AGTATACC | 0.0306 |
| AGTTCCAC | 0.0665 |

| Sequence | PBM E-score |
| --- | --- |
| GCACGTGC | -0.0189 |
| CAATCTAG | -0.0844 |
| CACGAAGG | 0.0498 |
| AGTGGAAT | -0.0777 |
| AAAGGCTT | -0.177 |
| AGTCGTAC | 0.46 |
| ACGGAACG | 0.442 |
| ACTCTACG | 0.265 |
| GTCGTTAA | 0.427 |
| GCGTTTAA | 0.28 |
| CGGCACGA | 0.176 |
| CCCAGGTC | -0.218 |
| GCGAGTTA | 0.191 |
| GGTTTACA | -0.0503 |
| CATCAGAG | -0.126 |
| CCCGGGAA | -0.0348 |
| AGCTGTAT | -0.124 |
| ATTCTATA | -0.00057 |
| TAGAACCA | 0.00176 |
| GGCCCGGA | -0.142 |
| GGTTCGTA | 0.443 |
| ACGGGGCA | 0.114 |
| ATACGATG | 0.472 |
| AATCGTAT | 0.427 |
| ATAGTACG | 0.325 |

| Sequence | PBM E-score |
| --- | --- |
| CGTATCAC | 0.365 |
| GTCGCTTA | 0.37 |
| TATACTGA | 0.182 |
| GACGATAA | 0.0921 |
| ACACGAGA | 0.265 |
| CCACCGTA | 0.34 |
| AGTACGAC | 0.443 |
| ACATTCGG | 0.0251 |
| GTCCGAGA | 0.253 |
| GTATCGAA | 0.161 |
| GATACGCA | 0.231 |
| AACGAGGG | 0.439 |
| CATATAAG | 0.0284 |
| CGAACGGA | 0.24 |
| ACTGGGTA | 0.0533 |
| AGGTGCTG | -0.371 |
| CGTACGTA | 0.367 |
| ATACGAAT | 0.45 |
| ATACGGAC | 0.362 |
| AGTGGGCG | -0.167 |
| GCTCAGGA | -0.107 |
| ATTCTGGG | -0.192 |
| CACCCCCG | -0.2 |
| CACGGCGA | 0.0797 |
| CAAACGTA | 0.186 |

| Sequence | PBM E-score |
| --- | --- |
| ACGTCTTC | -0.126 |
| TAGGACCA | -0.185 |
| AAAAATGA | -0.0643 |
| ATAGGATC | -0.135 |
| TGTTCTAA | -0.023 |
| GCAGTGCC | -0.179 |
| TGTATAAA | 0.172 |
| GAGCGGGC | -0.0404 |
| CAGGGTAG | -0.148 |
| AAACGAAA | 0.449 |
| TCTTACCA | 0.061 |
| GGCGTTGA | -0.126 |
| CGCTCGTA | 0.467 |
| CCACGGAG | -0.163 |
| GCTGGCAC | -0.325 |
| GACTGAAC | 0.0447 |
| AATGAGTC | -0.0397 |
| ACATTTGA | -0.158 |
| CGTACCTA | 0.441 |
| ATCGTAGC | 0.385 |
| GATCGTAC | 0.454 |
| AACGAAAA | 0.364 |
| GAACTCCC | 0.178 |
| CTAAGGGA | 0.0248 |
| GATACGGA | 0.285 |

| Sequence | PBM E-score |
| --- | --- |
| CCTTTACG | 0.329 |
| TACGAACA | 0.452 |
| ACGATCGT | 0.43 |
| GCTCGTGA | 0.171 |
| AAGTATAC | 0.255 |
| ATCATACC | 0.00527 |
| ACGAGCAA | 0.288 |
| GCGTACCC | 0.229 |
| CTAACGAA | 0.219 |
| GCCGTTTA | 0.421 |
| AATCGATT | 0.0191 |
| AACGTACC | 0.297 |
| GTCGTAGA | 0.4 |
| CTGTACAA | -0.0518 |
| CACAATTC | -0.0282 |
| TCATCGGA | -0.0141 |
| AGATTCCT | -0.227 |
| CACGTATG | 0.0729 |
| AGCCGTAT | 0.315 |
| CTGGCGAC | -0.209 |
| ACCGAGAT | 0.178 |
| TCCCTAAA | -0.00662 |
| CCGTTCGA | 0.152 |
| GAAGAGAC | 0.0183 |
| ATCTCGTG | 0.193 |

| Sequence | PBM E-score |
| --- | --- |
| CGCGATAG | 0.135 |
| CTCTACGC | 0.00503 |
| AATTTCTC | 0.0237 |
| GATACGCC | 0.162 |
| ACGAGGAG | 0.349 |
| AAGGACAC | -0.168 |
| CTCTCTAA | -0.232 |
| GACGATGA | -0.0197 |
| GCCGTATA | 0.463 |
| AACGTATC | 0.127 |
| GCATCGTA | 0.426 |
| AACCGAGC | 0.355 |
| AACGATGC | 0.348 |
| GCACGAGA | 0.127 |
| GCTCTAGA | -0.226 |
| TGCGTACA | 0.283 |
| GGTATACC | 0.0922 |
| AGCGAGTG | 0.324 |
| GACTCGTA | 0.455 |
| AAGTACGC | 0.0885 |
| AGTACACC | 0.0652 |
| GTTCGTGA | 0.141 |
| ATTACGAG | 0.38 |
| CCGAGTGA | 0.196 |
| AGAACGAC | 0.425 |

| Sequence | PBM E-score |
| --- | --- |
| ATGAGGTG | -0.127 |
| GATTTGAC | 0.202 |
| GCGAGAGC | 0.182 |
| CCGGATAA | 0.0584 |
| AAGAGACG | 0.0921 |
| TCTACGAA | 0.312 |
| TAATCGTA | 0.418 |
| CTTCGTTA | 0.303 |
| ACGATCGC | 0.327 |
| ATAAACTA | 0.0319 |
| GTTTCCTA | 0.0344 |
| AGGAGCCG | -0.0656 |
| CAACGACG | 0.351 |
| ACACGGCA | 0.108 |
| AACGGCCT | 0.225 |
| CCAAGGCA | -0.0888 |
| ATTAAACC | -0.0934 |
| ATATGGAT | 0.133 |
| CTACGGCC | 0.018 |
| AAAACGTA | 0.164 |
| ACCGTGCG | 0.161 |
| ACGCTACG | 0.382 |
| AACTCGTC | 0.102 |
| CGAGTATC | 0.246 |
